Screening results (PubChem BioAssay)
Shown are actives, neighbours in structure and some others; about 7.9% of the full set was active somewhere.
KB-3-1 tox: kills parental KB-3-1 adenocarcinoma cells | KB-3-1 viability, CellTiter-Glo ATP luminescence, 72 h | Potency, µM (highest dose often 46.1 µM), hits mostly cytotoxic | 400,000 compounds, 1.4% hits | AID 1347075; note: % is set by controls: 0 for no effect and ±100 for the full control effect; nearly all actives have a fitted effect of over 60% in size
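Using CellTiter-Glo luminescence, growth of non-resistant KB-3-1 adenocarcinoma cells is assessed 72 h after pin-tool compound addition at 37 °C. Normalized responses across the concentration series yield fitted curves.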
SW480 rereplic: DNA re-replication induction in SW480 cells. 340,000 compounds, 1.8% hits. AID 624297. SW480 DNA re-replication, Hoechst DNA content imaging, 48 h. Potency, µM (highest dose often 46.1 µM), inactives show top-dose re-replication activation, hits mostly activators; note: % of control where 0% means no effect; nearly all actives have a fitted effect of over 55% in size
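Hoechst fluorescence of nuclei (405 nm excitation, 500-530 nm emission) measured by plate-scanning imager after 48 hr compound exposure at 37 C; re-replication scored as increased number of nuclei with elevated intensity.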
HT1080 IDH1KD tx: kills HT-1080 cells with IDH1 knockdown; AID 686971; Potency, µM (series often up to 46.1 µM), inactives show at the highest dose activity, negative = toxicity, actives largely listed as cytotoxic; 360,000 compounds, 2% hits; HT-1080 IDH1 knockdown viability, ATP luminescence, 48 h;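 note: 0% = DMSO wells and -100% = cell-free medium wells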
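IDH1KD HT-1080 cells, 750/well, RPMI + 5% FBS; compound pinned after 2 h settling; 48 h, 37 °C; CellTiter-Glo luminescence; % activity normalised to DMSO and no-cell wells; curves fitted, classed by r2 and efficacy.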
HT1080NT lethal: kills 2HG-producing HT-1080-NT fibrosarcoma cells | HT-1080-NT fibrosarcoma viability, CellTiter-Glo ATP luminescence, 48 h | Potency, µM (doses to about 46.1 µM), for inactives: top-dose activity, negative = less viability, most hits filed as cytotoxic | 360,000 compounds, 1.6% hits | AID 686970;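 note: NT is the 2HG producing partner of a matched IDH1 knockdown line; 0% = DMSO-treated cells and -100% = media-only wells without cells; nearly all actives have a fitted effect of over 55% in size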
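750 cells/well, RPMI + 5% FBS; 2 h settle, compound pin-transfer, 48 h at 37 degrees C. CellTiter-Glo 10 min RT, luminescence. Normalized to DMSO and media-only wells.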
KB-V1 MDR tox: kills drug-selected multidrug resistant KB-V1 cells. KB-V1 MDR cells viability, CellTiter-Glo, 72 h. Potency, µM (series often up to 46.1 µM), most hits filed as cytotoxic. 400,000 compounds, 3.4% hits; note: % is set by controls: 0 for no effect and ±100 for the full control effect; nearly all actives have a fitted effect of over 60% in size
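Luminescent ATP read-out (CellTiter-Glo, 10 min) measures survival of drug-selected KB-V1 MDR cells after 72 h, 37 degrees C compound exposure. Medium: phenol-red-free DMEM, 10% FBS. Values from fitted concentration-response curves.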
MCF10A rereplic: DNA re-replication induction in MCF 10a cells | Potency, µM (titrated, usually from 46.1 µM), inactives show at the highest dose activity, positive = re-replication, actives largely listed as activators | MCF 10A DNA re-replication, Hoechst nuclear intensity, 48 h | 350,000 compounds, 2.9% hits; note: % of control where 0% means no effect; nearly all actives have a fitted effect of over 50% in size
* hit, by the source's call; i = inactive; ? = inconclusive; nt = no result shown; [ ] = another dose, or the depositor's remark. Calls come from the whole dose curve; as a rule, active = well fitted curve in the direction sought with a large enough effect; inconclusive = small, poorly fitted or top-dose-only effect, or another doubt; inactive = no such curve, though single readings can be large; an effect the other way counts as inactive or inconclusive. Potency is the fitted concentration of half-maximal effect.

SMILES	KB-3-1 tox	SW480 rereplic	HT1080 IDH1KD tx	HT1080NT lethal	KB-V1 MDR tox	MCF10A rereplic
COc1cc2nc(SCc3ccc(C(F)(F)F)cc3)n(Cc3cccs3)c(=N)c2cc1OC	i	-22%	-2%	0%	i	-1%
COC(=O)c1cc(=O)n(Cc2ccc(F)cc2)c(=Nc2ccccc2)s1	i	-8%	-17%	-24%	?	?
COC(=O)c1scc(C)c1N1C(=O)c2ccccc2C1=O	i	-8%	-2%	0%	?	2%
O=C(CSc1nc2ccsc2c(=O)n1-c1ccc(Cl)cc1)NCc1ccc(Cl)cc1	i	nt	nt	nt	i	nt
C=CCSc1nc2ccccc2n1Cc1nnc(-c2cccs2)o1	i	-1%	0%	-5%	6.5µM*	1%
CCc1ccc(S(=O)(=O)c2nnn3c2nc(NCCNC(C)=O)c2cc(Cl)ccc23)cc1	i	nt	nt	nt	i	nt
Cc1ccc(S(=O)(=O)/N=C2\C=C(Nc3ccc(O)cc3)C(=O)c3ccccc32)cc1	4.1µM*	6.3µM*	23µM*	18µM*	?	3.3µM*
CC(O)(c1cccc(F)c1)c1nc(-c2cnc3ccccc3c2)cs1 (stereo not given)	i	nt	?	15µM*	?	nt
Cc1ccc(NC(=S)N2CCCC(c3nc4ccccc4[nH]3)C2)cc1 (stereo not given)	i	-35%	12%	1%	i	0%
Cn1cc(C(=O)N/N=C/C=C/c2ccccc2)ccc1=O	i	0%	19%	22%	i	-4%
CCc1ccc(CNC(=O)c2cc3c(s2)-c2ccccc2OC3)cc1	15µM*	nt	nt	nt	?	nt
Cc1ccc(Cl)cc1N1CCN(C2CCCCC2NS(=O)(=O)c2ccccc2)CC1 (stereo not given)	i	-17%	3%	-7%	i	7%
Cc1ccc(NC(=O)c2ccc(-n3cncn3)c([N+](=O)[O-])c2)cc1F	i	-8%	-3%	2%	i	1%
CC(C)(C)NC(=O)C(c1ccc(-c2ccccc2)cc1)N(C[C@H]1CC[C@@H]([C@@H]2CC[C@H](CO)O2)O1)C(=O)c1cccc(Cl)c1 (stereo not given in full)	15µM*	10%[9.22 µM]	-24%	-2%	i	?
CC(C)(C)c1cc(C(=O)Nc2ccc(F)cc2)n(Cc2ccc(F)cc2)n1	?	1%	?	?	?	21µM*
COc1ccc(C(=O)NN(C)c2nc(C(F)(F)F)nc3ccccc23)cc1	0.82µM*	?	0.0065µM*	?	0.73µM*	0.033µM*
COc1ccc(OC)c(-c2nnc3n2N=C(c2ccc(OC)c(OC4CCOC4)c2)CS3)c1 (stereo not given)	0.12µM*	?	nt	nt	?	?
CCS(=O)(=O)N1Cc2ccccc2CC1C(=O)Nc1nc2ccccc2s1 (stereo not given)	i	1%	-4%	-13%	16µM*	17%
COc1ccc(N2CC(C(=O)Nc3nnc(SCC(=O)NCC4CCCO4)s3)CC2=O)cc1 (stereo not given)	i	5%	-4%	-8%	i	1%
CN(Cc1ccccc1)C(=O)CC(c1ccccc1)c1cc(Cl)ccc1O (stereo not given)	?	?	?	?	13µM*	?
Cn1c(CN2CCOCC2)nnc1SCC(=O)Nc1ccc2c(c1)OCCO2	i	-2%	-14%	9%	i	0%
CC(C)CCNC(=O)Nc1ccc2c(c1)N(C)C(=O)CS2	i	1%	-13%	-5%	21µM*	1%
COc1ccccc1C(=O)Nc1c(C(=O)N2CCN(c3ccccc3F)CC2)oc2ccccc12	i	nt	nt	nt	i	nt
CCOc1ccc(N(C)S(=O)(=O)c2cc(-c3cc(C)no3)ccc2C)cc1	?	21µM*	?	-15%	?	?
C=C[C@H](CC(C)C)N(Cc1ccccc1)S(=O)(=O)N(Cc1ccccc1)[C@@H](C=C)CC(C)C	i	-3%[9.22 µM]	14%	1%	i	9.2µM*
SMILES	KB-3-1 tox	SW480 rereplic	HT1080 IDH1KD tx	HT1080NT lethal	KB-V1 MDR tox	MCF10A rereplic
Cc1noc(C)c1CSCC(=O)N(CC(C)C)c1c(N)n(Cc2ccccc2)c(=O)[nH]c1=O	i	24%	5%	9%	i	-2%
COC(=O)CC1(C(=O)OC)Oc2ccc(Br)cc2C(=O)N1c1cc(Cl)cc(Cl)c1 (stereo not given)	i	0%	-2%	?	?	1%
O=C1/C(=C/c2ccc(O)cc2)COc2ccccc21	i	18µM*	?	?	i	?
CC(C)C(=O)NC(c1ccccc1)c1cc([N+](=O)[O-])c2cccnc2c1O (stereo not given)	?	?	16µM*	?	?	?
COc1ccccc1CNC(=O)COCc1cc(-c2ccc3c(c2)OCO3)on1	i	nt	nt	nt	?	nt
Cc1nc(OCC(=O)c2ccc(Cl)cc2)c(C#N)c2c1COC(C)(C)C2	i	21µM*	3%	2%	i	4.6µM*
COc1cc(CC(=O)OCC(=O)N2CCCCC2C)cc(OC)c1OC (stereo not given)	i	-10%	0%	-2%	?	14%
N#C/C(=C\c1cn(Cc2ccccc2)c2ccccc12)C(=O)NCc1ccco1	i	?	-15%	-6%	i	21µM*
Cc1ccc(S(=O)(=O)Nc2ccc(-c3ccc(N4CCCCCC4)nn3)cc2)cc1C	?	nt	nt	nt	i	nt
O=C1CC2(CCN(C(=O)C(=O)c3c[nH]c4ccccc34)CC2)Oc2ccccc21	i	-3%	-4%	-6%	i	9%
O=S(=O)(c1cc(Br)c(Br)s1)N1CCN(c2ccccc2)CC1	i	nt	nt	nt	i	nt
CN(C(=O)c1cccc(NC(=O)Cc2cccc(NC(=O)C3CCN(C(=O)C4CCCCC4)CC3)c2)c1)C1CCC1	i	4%	-4%	-2%	i	1.2µM*
COc1cc(OC)c(OC)cc1CCC(C)NC(=O)Cc1ccccc1 (stereo not given)	i	-5%	-3%	-7%	i	-5%
CCCC(=O)N1CCCC(c2cc(C(=O)Nc3ccccc3)no2)C1 (stereo not given)	i	nt	-28%	?	i	nt
COc1cccc(NC(=O)CCC2CCN(C(=O)Cc3cccc(F)c3)CC2)c1	nt	-3%	-19%	-11%	nt	15%
OCCCn1c(CCNc2nc(-c3ccc(F)cc3)cs2)nc2cc(C(F)(F)F)ccc21	i	-12%	-10%	-15%	i	?
CCCCn1nc(NC(=O)c2cccc(Cl)c2)c2cc3ccccc3nc21	i	nt	nt	nt	i	nt
O=C(NCc1ccccn1)C1CC(c2ccc(Cl)c(Cl)c2)=NO1 (stereo not given)	?	16%	?	-20%	?	11µM*
